Glioma ERSR ind = qHTS for Inducers of the Endoplasmic Reticulum Stress Response (ERSR) in Human Glioma: qHTS; U87-MG GRP78 promoter luciferase reporter, 16 h; Potency, µM, for inactives: at the highest dose activation, actives largely listed as activators; 420,000 compounds, 0.02% hits; AID 602332, 2012; note: potency is the fitted concentration of half-maximal effect; series mostly up to about 76 µM; % of control where 0% means no effect; nearly all actives have a fitted effect of over 35% in size
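ERSR induction read as luciferase luminescence (Bright-Glo, 10 min at room temperature) in stably transfected human U87-MG glioma cells exposed to compounds for 16 h, using GRP78 as sensor.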
A549 tox = Nrf2 qHTS screen for inhibitors: counterscreen for cytotoxicity | 390,000 compounds, 0.16% hits | A549 ARE-Fluc cells, CellTiter-Fluor viability, 18-24 h | Potency, µM (doses to about 46 µM), for inactives: at the highest dose activity change, negative = cytotoxicity, usual class: inhibitors; note: potency is the fitted concentration of half-maximal effect; % is set by controls: 0 for no effect and ±100 for the full control effect
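A549 ARE_Fluc cells in 5% FBS OPTI-MEM were exposed to compounds in concentration-response for 18-24 h at 37 deg C. Viability was read by CellTiter-Fluor fluorescence (Ex 405/Em 525) after 30 min, before the luciferase read.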
Nrf2 inh = Nrf2 qHTS screen for inhibitors; A549 ARE-Fluc reporter, luciferase luminescence, 18-24 h; Potency, µM (highest dose often 46 µM), for the others: at the top dose activity change, negative = inhibition, hits mostly inhibitors; 360,000 compounds, 2.1% hits; note: potency is the fitted concentration of half-maximal effect; % is set by controls: 0 for no effect and ±100 for the full control effect; nearly all actives have a fitted effect of over 60% in size
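Quantitative HTS in A549 cells stably bearing an antioxidant response element-firefly luciferase construct. Inhibition of Nrf2-driven transcription was scored by luminescence after 18-24 h of compound exposure at 37 °C.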
miR-21 reporter = qHTS Assay for Modulators of miRNAs and/orActivators of miR-21. HeLa miR-21 FLuc reporter, luciferase, 48 h. 340,000 tested, under 10 active. Potency, µM (series often up to 38.3 µM), inactives show at the top dose activity change, positive = activation, hits mostly activators;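 note: % of control where 0% means no effect; miR-21 action dims this reporter so a rising signal means less miR-21 action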
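Luminescence from a firefly luciferase reporter carrying a miR-21 binding site downstream, stably expressed under a CMV promoter in HeLa cells that make miR-21 endogenously, reports miRNA modulation after 48 h compound exposure up to approximately 40uM final.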
Nrf2 ARE act = qHTS of Nrf2 Activators; AID 624171, 2012; AREc32 ARE-luciferase reporter (MCF7-derived line), luminescence, 24 h; Potency, µM (titrated, usually from 46.1 µM), for inactives: at the top dose activation, hits mostly activators; 410,000 compounds, 0.31% hits; note: potency is the fitted concentration of half-maximal effect; % of control where 0% means no effect; nearly all actives have a fitted effect of over 65% in size
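Reporter line AREc32 (ARE-Fluc), seeded overnight in OPTI-MEM with 5% FBS; compound pin-transferred, 24 hr at 37 deg C, 5% CO2; luminescent read-out.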
Mito fusion yeast = qHTS Assay for Small Molecule Inhibitors of Mitochondrial Division or Activators of Mitochondrial Fusion; 320,000 compounds, 0.23% hits; Potency, µM (titrated, usually from 46.1 µM), for inactives: top-dose growth rescue (activation), actives largely listed as activators; S. cerevisiae fusion-defective mutant growth rescue, CellTiterGlo 48 h; note: potency is the fitted concentration of half-maximal effect; % of control where 0% means no effect; nearly all actives have a fitted effect of over 45% in size
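Temperature-sensitive fusion-defective S. cerevisiae (e.g. fzo1-1, mgm1-5) were grown with compound in YPEG medium (3% ethanol, 3% glycerol) for 48 hours at 37C. Growth rescue was measured as viability by CellTiterGlo luminescence after 10 minutes at ambient.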
* hit, by the source's call; ? = inconclusive; / = no result given; [ ] = dose if it differs, or a comment. Most compounds without a hit are left out; they make up all but 2.3% or so of the library. Calls come from the whole dose curve; as a rule, active = well fitted curve in the direction sought with a large enough effect; inconclusive = small, poorly fitted or top-dose-only effect, or another doubt; inactive = no such curve, though single readings can be large; an effect the other way counts as inactive or inconclusive.

SMILES	Glioma ERSR ind	A549 tox	Nrf2 inh	miR-21 reporter	Nrf2 ARE act	Mito fusion yeast
O=c1cc(CN2CCN(c3ccccc3)CC2)nc2scc(-c3ccccc3)n12	0.7%	-6.0%	14.6µM*	-1.9%	2.7%	3.9%
O=C(NCC1CCCO1)NC1(C(F)(F)F)Oc2ccccc2O1 (stereo not drawn)	6.5%	?	?	-30.3%	15.8µM*	-1.6%
CC(C)c1ccc(NC(=O)CCS(=O)(=O)c2ccc(Br)s2)cc1	-2.2%	-2.4%	25.9µM*	21.8%	5.9%	/
Cc1ccc(C(C(=O)NC2CCCC2)N(C(=O)Cc2cccs2)c2ccc(C)c(C)c2)o1 (stereo not drawn)	3.5%	?	18.4µM*	12.0%	1.8%	19.0%
CCOc1ccc(NC(=O)c2cccc(NC3=NC4CS(=O)(=O)CC4S3)c2)cc1 (stereo not drawn)	-5.1%	0.5%	13.3%	-6.2%	-0.9%	-0.8%
Cc1cccc(C)c1NC(=O)COC(=O)c1cccc2c1C(=O)c1ccccc1C2=O	-2.2%	-2.8%	18.4µM*	-4.8%	-0.6%	-0.4%
NCCCNc1ccc([N+](=O)[O-])cc1C(F)(F)F	-3.4%	-7.5%	3.3%	4.7%	-0.7%	-2.7%
C/C(=N\NC(=S)NCC(C)(C)C)c1cc(F)cc(F)c1O	1.9%	?	23.1µM*	-4.8%	10µM*	2.6%
O=C(CCn1cnc2onc(-c3ccc(F)cc3)c2c1=O)N1CCN(c2ccccc2)CC1	-1.0%	11.8%	9.5%	0.9%	5.5%	/
Oc1ccc(CCc2c(F)cccc2F)c2cccnc12	/	-3.8%	?	/	/	/
Cc1cccc(NC(=O)COC(=O)c2cccc3c2C(=O)c2ccccc2C3=O)c1C	-5.0%	-13.0%	14.6µM*	?	-0.3%	29.2%
O=C(Nc1ccc(Cl)c(Cl)c1)N1N=CCC1c1ccccc1 (stereo not drawn)	-1.5%	?	16.4µM*	0.1%	4.1%	5.6%
CCCC(c1nnnn1C(C)(C)C)N1CCN(c2ccccc2)CC1 (stereo not drawn)	-4.8%	-1.2%	-2.2%	-0.3%	-0.6%	10µM*
CCCCCc1cc(O)c2c(C)cc(=O)oc2c1	-6.9%	-10.6%	-1.7%	27.0%	2.4%	13.6%
CCOC(=O)CSc1nnc(-c2ccco2)n1-c1ccccc1	-5.8%	-2.3%[1.84 µM]	7.6%	-0.9%	-0.8%	-3.5%
COC(=O)N1CCC2(CC1)CN(C(c1ccccc1)c1ccccc1)C2	-2.0%	/	/	/	/	/
Cc1ccc(N2C(=O)[C@@H]3[C@H](C2=O)C2CCCN2[C@@H]3C(=O)c2ccccc2)cc1 (stereo partly drawn)	-11.1%	1.0%	9.9%	-18.6%	?	-27.6%
Cc1[nH]c2ccc(F)cc2c1CCN(Cc1ccco1)C(=S)NC(C)(C)C	-5.6%	-0.6%	22.6%	-1.2%	-0.5%	-5.1%
O=C(Nc1ccccn1)c1ccc(Cl)c([N+](=O)[O-])c1	2.9%	-10.7%	?	-19.1%	10µM*	0.2%
CN(C)S(=O)(=O)c1ccc(NC(=O)N2CCN(c3cccc(C(F)(F)F)c3)CC2)cc1	-8.2%	?	23.1µM*	21.8%	-0.5%	5.3%
COC(=O)c1cc(NS(=O)(=O)c2ccc(N3CCC(C)CC3)c([N+](=O)[O-])c2)cc(C(=O)OC)c1	-2.5%	-14.2%	?	-2.7%	-0.7%	-4.5%
COc1ccccc1/C=C/C(=O)c1c2c(c(C)[nH]c1=O)CCCC2	-6.9%	?	16.4µM*	10.0%	18.3%	-2.0%
O=C(O)/C=C/c1ccc(S(=O)(=O)Nc2ccc(OCc3ccccc3)cc2)cc1	6.3%	-1.7%	7.5%	-3.5%	0.4%	2.9%
CC(=O)c1cccc(S(=O)(=O)Nc2ccc(N3CCOCC3)cc2)c1	-3.3%	5.1%	-1.0%	-0.8%	-0.3%	5.2%
CN(C)c1ccc(-c2noc(C3CCN(S(=O)(=O)c4cccc(Cl)c4)CC3)n2)cc1	-3.3%	-8.7%	/	-8.7%	-0.7%	-1.3%
SMILES	Glioma ERSR ind	A549 tox	Nrf2 inh	miR-21 reporter	Nrf2 ARE act	Mito fusion yeast
Cc1ccc(-c2noc(C3CCCN(S(=O)(=O)c4ccc5ccccc5c4)C3)n2)o1 (stereo not drawn)	0.3%	-3.7%	?	-16.4%	0.2%	11.2%
O=C(c1ccccc1)[C@@H]1[C@@H]2C(=O)N(c3ccc(F)cc3)C(=O)[C@@H]2C2CCCN21 (stereo partly drawn)	-12.7%	19.4%	3.8%	1.7%	10µM*	-4.9%
COc1ccc(Cn2c(O)c(C=Nc3ccc(C)cc3)c3ccccc3c2=O)cc1	-2.7%	?	9.2µM*	-0.2%	0.5%	-3.2%
Cc1ccc(SCc2nc(-c3ccc(C(=O)NCc4ccccc4Cl)cc3)oc2C)cc1	-0.8%	2.8%	14.6µM*	9.9%	-1.0%	/
COC(CN(C)C(=O)C1CCCN(S(=O)(=O)c2ccc3c(c2)oc(=O)n3C)C1)OC (stereo not drawn)	-0.4%	0.9%	-8.3%	-0.2%	-0.4%	0.2%
COc1ccc(NC(=O)CCS(=O)(=O)c2ccc(Br)s2)cc1	-1.0%	-0.7%	-24.4%	-3.3%	0.1%	-5.0%
O=C(CSc1nc2cc(Cl)ccc2s1)NCC1CCCO1 (stereo not drawn)	2.1%	-10.4%	11.6µM*	/	2.5%	/
O=C1NC[C@H](Cc2ccc(O)cc2)N(C[C@@H]2CCCN2C[C@H](Cc2ccc(O)cc2)N2C[C@H](Cc3ccccc3)N(CC3CCCCC3)C(=O)C2=O)C1=O	/	/	/	/	0.0%	/
O=c1[nH]c(CO)nc2c1oc1ccccc12	-2.7%	1.1%	-18.7%	-4.8%	-0.1%	-0.3%
CN(NS(=O)(=O)c1ccc(Br)cc1)c1nc(C(F)(F)F)nc2ccccc12	-5.9%	?	20.6µM*	3.7%	1.6%	0.5%
N=c1c2ccccc2nnn1-c1ccccc1[N+](=O)[O-]	1.1%	3.8%	0.5%	/	14.1µM*	/
O=C(Nc1ccc(Br)c(C(F)(F)F)c1)c1ccccc1	2.6%	-4.6%	?	-2.4%	?	22.4µM*
Cc1nnc(NC(=O)C2CCN(C(=O)c3ccco3)CC2)s1	-3.5%	0.4%	-26.4%	5.5%	-1.3%	0.8%
CCOc1ccc(C(=O)Nc2nnc(SCC(=O)NCC3CCCO3)s2)cc1 (stereo not drawn)	-15.6%	6.0%	?	-2.7%	-2.2%	3.0%
NC(=S)N/N=C/c1ccc(/C=N/NC(N)=S)cc1	-5.1%	-0.7%	2.8%	-5.0%	0.3%	-4.1%
O=C1/C(=C\c2ccccc2)CN(C(=O)CCN2CCCCC2)C/C1=C/c1ccccc1	-12.4%	-5.2%	3.5%	/	-3.6%	/
